Data from PubChem BioAssay (Tox21).
Where “and” joins values, the source holds several entries; their conditions need not be identical. Equal entries are not always repeated. Records with an inconclusive call do not appear. Where a call stands in place of a potency, no number is given. Calls of active or inactive are those of the source. Unless noted, calls come from the whole dose curve; as a rule, active = well fitted curve in the direction sought with a large enough effect in the repeat runs; inconclusive = weak or mixed curves; inactive = no such curve, though single readings can be large; an effect the other way counts as inactive or inconclusive.

Legend:
[1] = qHTS assay to identify small molecule agonists of the sonic hedgehog signaling (Shh) pathway (AID 1259368; calls by dose curve; note: nearly all actives have a fitted effect of over 15% in size; note: potency is the fitted concentration of half-maximal effect)
Outline: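 Mouse fibroblast (NIH/3T3) reporter cells with stably integrated Gli1-Luc were treated 24 hr with compound; firefly luciferase luminescence served as the read-out.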

[2] = qHTS assay to identify small molecule antagonists of the sonic hedgehog signaling (Shh) pathway (AID 1259369; calls by dose curve; note: nearly all actives have a fitted effect of over 45% in size; note: potency is the fitted concentration of half-maximal effect)
Outline: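 Conditioned medium drives Shh signalling in 3T3Gli1-Luc cells; compounds in DMSO co-applied, 24hr at 37 C, then luciferase luminescence.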

[3] = qHTS assay to identify small molecule agonists of the androgen receptor (AR) signaling pathway in the presence of an antagonist - cell viability counter screen (AID 1259379); note: nearly all actives have a fitted effect of over 25% in size; note: potency is the fitted concentration of half-maximal effect
Outline: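 A CellTiter-Fluor read-out measured viability of MDA-kb2 reporter cells (MMTV promoter with AR and GR response elements). Treatment: nilutamide 3.0uM final with compounds at 15 concentrations, 16 hr, 37C, 0% CO2.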

[4] = qHTS assay to identify small molecule antagonists of the estrogen receptor beta (ER-beta) signaling pathway - cell viability counter screen (AID 1259382); note: nearly all actives have a fitted effect of over 55% in size; note: potency is the fitted concentration of half-maximal effect
Outline: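 Agonist-stimulated (1nM E2) ER-beta-UAS-bla HEK293T cells are incubated with library compounds for 16 hr at 37C. Cell viability is then assessed in the reporter-assay wells by adding CellTiter-Glo and reading luminescence after 30 min.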

[5] = target: Estrogen receptor (Homo sapiens) (UniProt P03372); assay: qHTS assay to identify small molecule agonists of the estrogen receptor alpha (ER-alpha) signaling pathway in the presence of an antagonist (AID 1259383; calls by dose curve; note: top concentration of the series differs between compounds; nearly all actives have a fitted effect of over 15% in size)
Outline: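 Using VM7Luc4E2 cells seeded 24hr before treatment, antagonist ICI-182,780 (10.0nM final) was added, followed by compounds at 15 concentrations. Plates incubated 22hr; ONE-Glo luminescence quantified reporter activity.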

[6] = qHTS assay to identify small molecule agonists or antagonists of the thyroid stimulating hormone receptor (TSHR) signaling pathway - wild type cell line counter screen (AID 1259384; calls by dose curve)
Outline: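 Counter screen in untransfected Hek293: compounds (15-point titration, triplicate) plus phosphodiesterase inhibitor Ro20-1724 added after 18 h plating; 30 min RT. Intracellular cAMP via competitive d2/cryptate immunoassay, 1 h incubation.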

[7] = target: Thyrotropin receptor (Homo sapiens) (UniProt P16473); assay: qHTS assay to identify small molecule antagonists of the thyroid stimulating hormone receptor (TSHR) signaling pathway (AID 1259385; calls by dose curve; note: nearly all actives have a fitted effect of over 20% in size)
Outline: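 Antagonist mode: compound-treated TSHR-expressing HEK293 cells were stimulated with 1.5 ng/mL TSH (final) in presence of Ro20-1724 for 30 min at RT. HTRF cAMP detection after 1 h; each compound tested at 15 concentrations, triplicate.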

[8] = qHTS assay to identify small molecule agonists of the estrogen receptor alpha (ER-alpha) signaling pathway in the presence of an antagonist - cell viability counter screen (AID 1259386);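 note: cells exposed to compounds for 22 h at 37 °C before the viability read; nearly all actives have a fitted effect of over 30% in size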; note: potency is the fitted concentration of half-maximal effect
Outline: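 ICI-182,780 at 10.0nM final accompanies the compound titration (15 concentrations, 22hr, 37C) on VM7Luc4E2 cells. The CellTiter-Fluor fluorescence readout runs in the same wells as the luciferase assay.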

[9] = target: Progesterone receptor (Homo sapiens) (UniProt P06401); assay: qHTS assay to identify small molecule antagonists of the progesterone receptor (PR) signaling pathway (AID 1346795; active = well fitted inhibition curve with a large enough effect in the signal ratio in the repeat runs, not every such curve was filed as active; the % refers to the signal ratio; note: potency is the fitted concentration of half-maximal effect)
Outline: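 Inhibition of R5020-induced (1 nM final) beta-lactamase reporter signal in PR-UAS-bla HEK293T cells was scored by FRET fluorescence after overnight (16 hr) compound treatment.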

[10] = qHTS assay to identify small molecule antagonists of the progesterone receptor (PR) signaling pathway - cell viability counter screen (AID 1346798); note: nearly all actives have a fitted effect of over 50% in size; note: potency is the fitted concentration of half-maximal effect
Outline: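 ATP content as viability readout: CellTiter-Glo luminescence, 30 min room temperature, in PR-UAS-bla HEK293T cells after 16 hr compound/R5020 treatment at 37C and 5% CO2.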

[11] = qHTS assay to identify small molecule agonists of the progesterone receptor (PR) signaling pathway - cell viability counter screen (AID 1346799; calls by dose curve; note: nearly all actives have a fitted effect of over 45% in size)
Outline: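 Cytotoxicity in PR-bla HEK293T cells: 16 h compound, 37C; CellTiter-Glo added post-FRET read; luminescence after 30 min RT.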

[12] = qHTS assay to identify small molecule antagonists of the TGF-beta/Smad signaling pathway - cell viability counter screen (AID 1346824); note: nearly all actives have a fitted effect of over 50% in size
Outline: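 Cytotoxicity counter-screen run in the same wells as the beta-lactamase Smad reporter read: CellTiter-Glo luminescence after 30 min at room temperature. HEK 293T SBE-bla cells had 5 hr compound exposure at 37 C with TGF-beta1 (0.25 ng/mL stock).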

[13] = qHTS assay to identify small molecule agonists of the TGF-beta/Smad signaling pathway - cell viability counter screen (AID 1346829); note: nearly all actives have a fitted effect of over 45% in size; note: potency is the fitted concentration of half-maximal effect
Outline: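 CellTiter-Glo luminescence readout; SBE-bla HEK 293T cells, overnight plating, compound 5 hr at 37 C/5% CO2, then bla substrate 2 hr RT, then CellTiter-Glo 30 min RT.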

[14] = qHTS assay to identify small molecule agonists of the TGF-beta/Smad signaling pathway (AID 1346859; active = well fitted activation curve with a large enough effect in the signal ratio in the repeat runs, not every such curve was filed as active; the % refers to the signal ratio; note: potency is the fitted concentration of half-maximal effect; for activation: series mostly up to about 77 µM)
Outline: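 Stable Smad binding element-beta-lactamase HEK 293T cells; 5 hr compound exposure at 37 C under 5% CO2; 2 hr room-temperature substrate step; fluorescence excited at 405 nm, collected at 460 nm and 530 nm.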

[15] = qHTS assay to identify small molecule agonists of the estrogen receptor beta (ER-beta) signaling pathway - cell viability counter screen (AID 1259380); note: nearly all actives have a fitted effect of over 30% in size; note: potency is the fitted concentration of half-maximal effect
Outline: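 Cells used were ER-beta-UAS-bla HEK293T in medium with 2% charcoal-stripped FBS. They were treated for 16 hr at 37C. Viability came from CellTiter-Glo luminescence.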

[16] = target: Thyrotropin-releasing hormone receptor (Homo sapiens) (UniProt P34981); assay: qHTS assay to identify small molecule antagonists of the thyrotropin-releasing hormone receptor (TRHR) signaling pathway (AID 1346877; active = well fitted inhibition curve with a large enough effect in the repeat runs, not every such curve was filed as active; note: series mostly up to about 51 µM)
Outline: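 Screening used HEK293 cells engineered with TRHR, with a brief 5 min room-temperature compound exposure preceding addition of TRH to 1 nM. The read-out was kinetic calcium-dye fluorescence, concentration-response from 15 doses in triplicate.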

[17] = target: Progesterone receptor (Homo sapiens) (UniProt P06401); assay: qHTS assay to identify small molecule agonists of the progesterone receptor (PR) signaling pathway (AID 1346784; calls by dose curve; note: nearly all actives have a fitted effect of over 30% in size)
Outline: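 Using charcoal-stripped serum (2%) to limit endogenous steroids, PR-UAS-bla HEK 293T cells received compounds for 16 hr at 37C after 6 hr plating; beta-lactamase FRET fluorescence was recorded following 2 hr substrate loading at room temperature.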

[18] = target: Androgen receptor (Homo sapiens) (UniProt P10275); assay: qHTS assay to identify small molecule agonists of the androgen receptor (AR) signaling pathway in the presence of an antagonist (AID 1259381; calls by dose curve; note: nearly all actives have a fitted effect of over 15% in size)
Outline: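 Using human MDA-kb2 cells with an MMTV promoter–luciferase construct (AR and GR response elements), agonist activity is scored under 3.0uM nilutamide (final) co-treatment; 16hr incubation, 37C, luminescence readout via ONE-Glo.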

Sequence of Thyrotropin receptor (Homo sapiens) (P16473 whole entry, looked up): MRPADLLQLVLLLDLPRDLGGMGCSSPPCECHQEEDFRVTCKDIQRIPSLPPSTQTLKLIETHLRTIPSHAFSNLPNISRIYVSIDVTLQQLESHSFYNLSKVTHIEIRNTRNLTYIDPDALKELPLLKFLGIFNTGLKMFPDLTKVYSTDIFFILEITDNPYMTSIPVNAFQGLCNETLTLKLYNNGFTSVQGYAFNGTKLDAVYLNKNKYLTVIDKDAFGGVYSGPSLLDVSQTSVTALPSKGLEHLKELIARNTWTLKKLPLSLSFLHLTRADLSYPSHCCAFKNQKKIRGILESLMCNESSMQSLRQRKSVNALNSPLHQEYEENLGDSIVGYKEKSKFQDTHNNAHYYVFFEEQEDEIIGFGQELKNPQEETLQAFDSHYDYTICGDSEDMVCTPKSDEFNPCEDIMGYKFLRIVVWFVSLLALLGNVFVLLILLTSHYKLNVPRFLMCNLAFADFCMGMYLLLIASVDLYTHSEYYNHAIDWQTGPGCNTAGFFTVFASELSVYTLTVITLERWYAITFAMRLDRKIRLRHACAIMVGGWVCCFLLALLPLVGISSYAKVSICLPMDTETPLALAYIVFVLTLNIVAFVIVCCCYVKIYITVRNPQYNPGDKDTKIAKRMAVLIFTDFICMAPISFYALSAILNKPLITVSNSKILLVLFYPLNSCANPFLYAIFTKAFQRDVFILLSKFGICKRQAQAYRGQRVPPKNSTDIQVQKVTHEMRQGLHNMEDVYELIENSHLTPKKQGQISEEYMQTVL
Sequence of Thyrotropin-releasing hormone receptor (Homo sapiens) (P34981 whole entry, looked up): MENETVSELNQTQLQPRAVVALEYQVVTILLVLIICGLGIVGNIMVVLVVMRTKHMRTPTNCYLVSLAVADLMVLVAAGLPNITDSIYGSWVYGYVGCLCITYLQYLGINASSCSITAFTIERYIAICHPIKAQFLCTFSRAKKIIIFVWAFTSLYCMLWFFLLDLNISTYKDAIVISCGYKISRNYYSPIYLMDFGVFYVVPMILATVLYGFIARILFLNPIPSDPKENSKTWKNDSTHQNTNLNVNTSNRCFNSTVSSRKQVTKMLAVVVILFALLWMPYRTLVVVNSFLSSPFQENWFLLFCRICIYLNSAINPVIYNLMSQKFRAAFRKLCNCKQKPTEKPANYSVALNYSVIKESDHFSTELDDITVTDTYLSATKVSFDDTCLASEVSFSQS
Sequence of Estrogen receptor (Homo sapiens) (P03372 whole entry, looked up): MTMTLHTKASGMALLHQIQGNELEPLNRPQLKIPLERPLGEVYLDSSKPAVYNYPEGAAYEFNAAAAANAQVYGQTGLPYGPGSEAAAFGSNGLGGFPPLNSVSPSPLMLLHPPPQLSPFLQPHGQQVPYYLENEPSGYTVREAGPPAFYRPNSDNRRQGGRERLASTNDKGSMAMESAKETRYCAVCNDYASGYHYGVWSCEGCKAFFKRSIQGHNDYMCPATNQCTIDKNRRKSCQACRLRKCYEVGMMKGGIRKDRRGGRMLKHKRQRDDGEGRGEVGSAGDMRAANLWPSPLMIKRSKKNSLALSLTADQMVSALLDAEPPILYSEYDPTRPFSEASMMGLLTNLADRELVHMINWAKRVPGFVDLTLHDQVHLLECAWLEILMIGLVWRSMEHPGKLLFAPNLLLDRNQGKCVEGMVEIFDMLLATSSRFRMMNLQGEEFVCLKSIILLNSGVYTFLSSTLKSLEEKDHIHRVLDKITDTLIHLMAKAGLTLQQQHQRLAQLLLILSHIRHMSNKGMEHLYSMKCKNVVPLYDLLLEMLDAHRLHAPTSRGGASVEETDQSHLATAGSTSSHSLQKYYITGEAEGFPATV
Sequence of Progesterone receptor (Homo sapiens) (P06401 whole entry, looked up): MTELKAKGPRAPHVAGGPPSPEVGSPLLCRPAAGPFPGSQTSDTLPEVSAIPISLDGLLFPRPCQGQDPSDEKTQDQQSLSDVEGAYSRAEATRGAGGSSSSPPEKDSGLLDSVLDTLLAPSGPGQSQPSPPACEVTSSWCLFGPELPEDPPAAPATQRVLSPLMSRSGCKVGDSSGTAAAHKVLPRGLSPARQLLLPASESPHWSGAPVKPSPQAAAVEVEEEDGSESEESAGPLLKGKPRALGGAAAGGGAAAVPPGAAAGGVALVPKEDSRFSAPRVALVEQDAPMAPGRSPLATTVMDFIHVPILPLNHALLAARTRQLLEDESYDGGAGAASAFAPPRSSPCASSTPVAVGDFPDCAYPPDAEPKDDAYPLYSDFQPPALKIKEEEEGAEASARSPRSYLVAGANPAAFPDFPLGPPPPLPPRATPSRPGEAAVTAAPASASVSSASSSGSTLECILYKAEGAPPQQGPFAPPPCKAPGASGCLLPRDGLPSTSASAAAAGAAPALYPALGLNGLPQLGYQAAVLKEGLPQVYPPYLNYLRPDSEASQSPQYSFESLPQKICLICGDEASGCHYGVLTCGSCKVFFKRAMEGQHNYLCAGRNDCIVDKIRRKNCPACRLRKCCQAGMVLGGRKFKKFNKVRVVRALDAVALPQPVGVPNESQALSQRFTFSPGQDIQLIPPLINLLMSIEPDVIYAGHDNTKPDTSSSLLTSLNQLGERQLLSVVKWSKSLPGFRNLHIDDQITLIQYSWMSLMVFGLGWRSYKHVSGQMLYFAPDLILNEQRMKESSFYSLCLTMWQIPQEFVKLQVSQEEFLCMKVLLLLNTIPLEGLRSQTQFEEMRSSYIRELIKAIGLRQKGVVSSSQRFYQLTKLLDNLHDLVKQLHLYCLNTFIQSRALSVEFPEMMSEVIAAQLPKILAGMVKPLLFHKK
Sequence of Androgen receptor (Homo sapiens) (P10275 whole entry, looked up): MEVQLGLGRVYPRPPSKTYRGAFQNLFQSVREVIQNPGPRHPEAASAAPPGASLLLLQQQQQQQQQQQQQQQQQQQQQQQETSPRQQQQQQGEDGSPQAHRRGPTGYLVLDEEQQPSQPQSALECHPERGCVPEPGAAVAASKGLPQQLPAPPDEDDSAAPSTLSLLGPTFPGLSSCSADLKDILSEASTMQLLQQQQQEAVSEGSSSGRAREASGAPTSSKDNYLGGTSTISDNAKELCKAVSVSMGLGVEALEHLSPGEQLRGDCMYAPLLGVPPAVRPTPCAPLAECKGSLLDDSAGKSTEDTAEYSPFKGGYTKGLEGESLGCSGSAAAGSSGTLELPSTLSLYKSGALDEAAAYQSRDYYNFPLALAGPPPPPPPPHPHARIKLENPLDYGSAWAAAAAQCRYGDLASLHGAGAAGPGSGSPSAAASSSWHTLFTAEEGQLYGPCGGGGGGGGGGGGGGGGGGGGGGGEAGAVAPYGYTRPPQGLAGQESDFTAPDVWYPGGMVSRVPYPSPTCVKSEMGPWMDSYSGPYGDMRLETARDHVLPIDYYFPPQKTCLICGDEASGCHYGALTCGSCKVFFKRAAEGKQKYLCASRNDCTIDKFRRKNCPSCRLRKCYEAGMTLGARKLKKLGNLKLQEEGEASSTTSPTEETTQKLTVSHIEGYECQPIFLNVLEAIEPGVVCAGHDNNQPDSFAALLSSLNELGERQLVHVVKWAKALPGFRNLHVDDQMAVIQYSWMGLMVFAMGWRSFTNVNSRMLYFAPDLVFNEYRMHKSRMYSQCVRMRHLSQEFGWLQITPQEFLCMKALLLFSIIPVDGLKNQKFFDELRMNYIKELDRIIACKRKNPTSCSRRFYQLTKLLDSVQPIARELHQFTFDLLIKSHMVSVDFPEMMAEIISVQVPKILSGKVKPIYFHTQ

CCCCCC#CC(=O)OC
Potency [1]: inactive | Potency [2]: inactive | Potency [3]: inactive | Potency [4]: inactive | Potency [5]: inactive | outcome [6]: inactive | Potency [7]: inactive | Potency [8]: inactive | Potency [9]: inactive | Potency [10]: inactive | Potency [11]: inactive | Potency [12]: inactive | Potency [13]: inactive | Potency [14]: inactive

CN1C(=O)N(c2ccccc2Br)Cc2cnc(Nc3ccc4c(c3)OCC(CO)O4)nc21 (stereo not drawn)
Potency [1]: inactive | Potency [2]: 6.86 µM (active) | Potency [3]: 61.1 µM (active) | Potency [15]: 34.4 µM (active) | Potency [4]: 38.6 µM (active) | Potency [5]: inactive | outcome [6]: inactive | Potency [7]: inactive | Potency [10]: 38.6 µM (active) | Potency [13]: 34.7 µM (active) | Potency [14]: inactive | outcome [16]: inactive

C[C@]1(Cn2ccnn2)[C@H](C(=O)O)N2C(=O)C[C@H]2S1(=O)=O
Potency [1]: inactive | Potency [2]: inactive | Potency [3]: inactive | Potency [4]: inactive | Potency [5]: inactive | outcome [6]: inactive | Potency [7]: inactive | Potency [8]: inactive | Potency [10]: inactive | Potency [11]: inactive | Potency [12]: inactive | Potency [13]: inactive | Potency [14]: inactive | outcome [16]: inactive

CC(=O)Nc1ccc(C)cc1C
Potency [1]: inactive | Potency [2]: inactive | Potency [3]: inactive | Potency [4]: inactive | outcome [6]: inactive | Potency [8]: inactive | Potency [9]: inactive | Potency [10]: inactive | Potency [11]: inactive | Potency [12]: inactive | Potency [13]: inactive | Potency [14]: inactive

CCOC(=O)[C@H](CCc1ccccc1)N[C@@H](C)C(=O)N(CC(=O)O)C1Cc2ccccc2C1
Potency [1]: inactive | Potency [2]: inactive | Potency [3]: inactive | Potency [15]: 6.68 µM (active) | Potency [4]: 11.9 µM (active) | Potency [5]: inactive | Potency [8]: inactive | Potency [17]: inactive | Potency [10]: 6.68 µM (active) | Potency [12]: inactive | Potency [13]: inactive | Potency [14]: inactive | outcome [16]: inactive

Oc1ccc(Cl)c2cccnc12
Potency [1]: inactive | Potency [2]: 0.596 µM (active) | Potency [3]: inactive | Potency [18]: inactive | Potency [4]: inactive | Potency [5]: inactive | outcome [6]: inactive | Potency [7]: inactive | Potency [8]: inactive | Potency [17]: inactive | Potency [9]: 3.76 µM (active) | Potency [12]: inactive | Potency [13]: inactive | Potency [14]: inactive | outcome [16]: inactive

Cc1ccc(OC(=O)c2ccccc2O)cc1
Potency [1]: inactive | Potency [2]: inactive | Potency [3]: inactive | Potency [15]: inactive | Potency [4]: inactive | Potency [17]: inactive | Potency [9]: inactive | Potency [10]: inactive | Potency [12]: inactive | Potency [13]: inactive | Potency [14]: inactive

C[C@@]12CCC[C@H]1[C@@H]1CC[C@H]3C[C@@H](O)CC[C@]3(C)[C@H]1CC2
Potency [1]: inactive | Potency [2]: 23.7 µM (active) | Potency [3]: inactive | Potency [15]: inactive | Potency [4]: inactive | outcome [6]: inactive | Potency [7]: inactive | Potency [8]: inactive | Potency [17]: inactive | Potency [10]: 26.6 µM (active) | Potency [11]: inactive | Potency [12]: inactive | Potency [13]: inactive | Potency [14]: inactive | outcome [16]: inactive

O=c1c(O)c(-c2ccc(O)cc2)oc2cc(O)cc(O)c12
Potency [1]: inactive | Potency [2]: 21.6 µM (active) and 26 µM (active) | Potency [3]: inactive | Potency [4]: inactive | outcome [6]: inactive | Potency [7]: inactive | Potency [17]: inactive | Potency [9]: 5.19 µM (active) | Potency [12]: inactive | Potency [13]: inactive

Nc1ccc(N=Nc2ccccc2)c(N)c1
Potency [1]: 1.34 µM (active) | Potency [2]: inactive | Potency [3]: 26.7 µM (active) | Potency [15]: 26.7 µM (active) | Potency [5]: inactive | Potency [8]: 26.7 µM (active) | Potency [9]: 47.5 µM (active) | Potency [10]: inactive | Potency [11]: inactive | Potency [12]: inactive | Potency [13]: inactive | Potency [14]: inactive | outcome [16]: inactive

FC(F)(F)c1ccccc1Cl
Potency [1]: inactive | Potency [2]: inactive | Potency [3]: inactive | Potency [15]: inactive | Potency [4]: inactive | Potency [5]: inactive | Potency [8]: inactive | Potency [17]: inactive | Potency [9]: inactive | Potency [10]: inactive | Potency [11]: inactive | Potency [12]: inactive | Potency [13]: inactive | Potency [14]: inactive | outcome [16]: inactive

COC(=O)c1nc(Cl)c(Cl)nc1N
Potency [1]: inactive | Potency [2]: 0.75 µM (active) | Potency [3]: 29.8 µM (active) | Potency [15]: 29.8 µM (active) | Potency [5]: inactive | outcome [6]: inactive | Potency [7]: inactive | Potency [8]: inactive | Potency [12]: inactive | Potency [13]: inactive | Potency [14]: 23.9 µM (active) | outcome [16]: inactive

CCCCC(CC)COP(=O)(O)O (stereo not drawn)
Potency [1]: inactive | Potency [2]: inactive | Potency [3]: inactive | Potency [4]: inactive | Potency [5]: inactive | outcome [6]: inactive | Potency [7]: inactive | Potency [8]: inactive | Potency [17]: inactive | Potency [11]: inactive | Potency [12]: inactive | Potency [13]: inactive | Potency [14]: inactive

CC(C)C[C@H](NC(=O)[C@H](CCc1ccccc1)NC(=O)CN1CCOCC1)C(=O)N[C@@H](Cc1ccccc1)C(=O)N[C@@H](CC(C)C)C(=O)[C@@]1(C)CO1
Potency [1]: inactive | Potency [2]: 0.0119 µM (active) | Potency [3]: 1.19 µM (active) | Potency [15]: 0.266 µM (active) | Potency [5]: inactive | outcome [6]: inactive | Potency [7]: inactive | Potency [8]: inactive | Potency [10]: inactive | Potency [12]: inactive | Potency [13]: inactive | Potency [14]: inactive | outcome [16]: inactive

COc1ccccc1Oc1c(NS(=O)(=O)c2ccc(C(C)(C)C)cc2)nc(-c2ncccn2)nc1OCCO
Potency [1]: inactive | Potency [2]: 15 µM (active) | Potency [3]: inactive | Potency [4]: inactive | Potency [5]: inactive | outcome [6]: inactive | Potency [7]: inactive | Potency [8]: inactive | Potency [17]: inactive | Potency [10]: inactive | Potency [11]: inactive | Potency [12]: inactive | Potency [13]: inactive | Potency [14]: inactive | outcome [16]: inactive

CCOC(=O)/C=C/C(=O)OCC
Potency [1]: inactive | Potency [2]: inactive | Potency [3]: inactive | Potency [4]: inactive | Potency [5]: inactive | outcome [6]: inactive | Potency [7]: inactive | Potency [8]: inactive | Potency [17]: inactive | Potency [9]: inactive | Potency [10]: inactive | Potency [11]: inactive | Potency [12]: inactive | Potency [13]: inactive | Potency [14]: inactive | outcome [16]: inactive
